High-throughput results (PubChem BioAssay)
LASV entry inh: blocks Lassa virus binding or cell entry | Lassa virus pseudotyped entry inhibition, cell-based qHTS | Potency, µM (doses to about 49.2 µM), inactives show at the highest dose activity change, negative = inhibition, most hits filed as inhibitors | hit rate 4.1% among 18,000
MARV entry inh: Marburg virus entry inhibition; Potency, µM (doses to about 49.2 µM), inactives show at the top dose activity change, negative = inhibition, most hits filed as inhibitors; hit rate 6.5% among 18,000; Marburg virus pseudotype entry/binding inhibition, cell-based
* = called active by the depositor; u = inconclusive; x = no result shown; ! = not active in a repeat; [ ] = another dose, or the depositor's remark. A selection: hits, their analogues and other compounds. The true share with any hit is near 8%. Calls follow the shape of the full dose curve; tested in HEK293 cells. % is scaled to controls: 0 for no effect and ±100 for the full control effect; potency is read from the fitted curve at half-maximal effect.

SMILES	LASV entry inh	MARV entry inh
NS(=O)(=O)c1ccc(N=Nc2c(O)[nH]c3ccc(-c4cnco4)cc23)cc1	u	36.4%
COc1ccc(-c2ccccc2[C@H]2[C@@H]3C=CC[C@@H](C)[C@@H]3C(=O)N2Cc2ccccc2)cc1	u	14.1µM*
CC(C)=CCCC(C)=CC=CC1=CC2(C)CC1(C)C(C=C(C)CCC=C(C)C)CC2=O (centres undefined)	3.0%[8.59 µM]	u
CCOc1cc(N)c(Cl)cc1C(=O)NCC1CN(Cc2ccc(F)cc2)CCO1 (centres undefined)	-0.7%	11.3%
C#CCOCC#CC[C@@]1(C(=O)OC)C=C[C@@H](C)[C@H](c2ccccc2Br)N1C(=O)C(F)(F)F	x	-22.9%[8.59 µM]
CC(Cc1ccccc1)NCc1ccccc1Cl (centres undefined)	-1.8%	2.8%
CCCCNCC(O)c1ccc(O)cc1 (centres undefined)	-2.1%	5.7%
COCC=CC1=CC2=CC(=O)C(C)(OC(=O)c3cnc4ccccc4n3)C(=O)C2=CN1Cc1ccccc1 (centres undefined)	4.2%[8.59 µM]	18.6%[8.59 µM]
O=C(NN=C1C[C@@H](O)[C@H](O)[C@H]2[C@@H]3C(=O)N(Cc4ccc5c(c4)OCO5)C(=O)[C@@H]3CC[C@H]12)OCc1ccccc1	x	-2.2%[8.59 µM]
CCCCCC(=O)N1C[C@H](n2cc(C3CC3)nn2)[C@@H](O)C[C@H]1c1ccccc1	-16.7%	22.8%
COC(=O)[C@H]1[C@@H](c2ccccc2)NC(=O)N(Cc2ccccc2)[C@@H]1C	-1.2%[8.59 µM]	u
Clc1ccc(C2(Cn3cncn3)OCCO2)c(Cl)c1	-19.3%	-10.2%
CN1CCN(C2=Nc3ccccc3Cc3ccccc32)CC1	-5.1%	u
CCCN(C/C=C/I)C1CCc2cccc(O)c2C1 (centres undefined)	7.8%	u
CCN1CCC(CC(=O)Nc2n[nH]c3nnc(-c4cccc(F)c4F)cc23)CC1	x	-17.9%
COC1C=CC23c4cc5c(cc4CN(CC2O)C3C1)OCO5 (centres undefined)	7.08µM*	2.24µM*
CCCCn1c(C)cc2c(c1=O)[C@H]1O[C@](CCCC)(Cc3cc(C#N)ccc31)O2	13.8%[8.59 µM]	u
COc1ccc(C(C)=O)c(O)c1	13.9%	18.6%
CC(C)NCC(O)COc1ccccc1-n1cccc1 (centres undefined)	3.9%	u
COc1ccc2c(c1OC)CN1CCc3cc4c(cc3C1C2)OCO4 (centres undefined)	5.7%[17.8 µM]	1.7%[17.8 µM]
NC1CCc2cc(O)c(O)cc2C1 (centres undefined)	-0.3%	22.4µM*!
C[n+]1cc2c3c(ccc2c2ccc4cc5c(cc4c21)OCO5)OCO3	20µM*	6.31µM*
CCCCCC(=O)CC[C@@H]1[C@@H](C/C=C\CCCC(=O)O)[C@@H](O)C[C@H]1O	-14.3%	4.4%
Fc1ccc([C@H]2CCNC[C@H]2COc2ccc3c(c2)OCO3)cc1	u	11.2µM*
CC(C)c1cc(/C=C(\C#N)C(=O)NCCCc2ccccc2)cc(C(C)C)c1O	25.1µM*	u
SMILES	LASV entry inh	MARV entry inh
CC[C@@H]1OC(=O)[C@@H](C)[C@H](O[C@H]2C[C@@](C)(OC)[C@@H](O)[C@H](C)O2)C(C)[C@H](O[C@H]2O[C@@H](C)C[C@@H](N(C)C)[C@@H]2O)[C@@](C)(O)C[C@H](C)C(=O)[C@@H](C)[C@H](O)[C@@]1(C)O (some centres undefined)	0.3%	u
CC1(C)CN(C2CCCCC2)C(=O)[C@@H]1CC(=O)Nc1ccccc1	-26.8%	-14.4%
C[C@H]1CC[C@H]2C(=O)N(Cc3cccc([N+](=O)[O-])c3)C[C@H](O)CN2[C@H]1c1cccc(Br)c1	7.8%[8.59 µM]	-15.8%[8.59 µM]
O=c1ncccn1[C@@H]1O[C@H](CO)C(O)[C@@H]1O (some centres undefined)	-3.0%	-4.3%
CN1CC[C@@H]2CN3CCc4cccc(c43)[C@H]2C1	-5.9%	u
COc1cc(CNCc2cc3ccc(F)cc3nc2N2CCOCC2)cc(OC)c1OC	-10.2%	-9.5%
CCC(=O)N[C@@H]1c2ccccc2C2(CCN(Cc3[nH]c4c(Cl)cccc4c3C)CC2)[C@H]1OC	25.1µM*	11.2µM*
COc1ccc([C@]23Cc4ccccc4[C@H](O2)C2=C(CC4(CCCCC4)OC2=O)O3)cc1	43.5%[8.59 µM]	50.4%[8.59 µM]
CCOC(=O)CN1C(=O)NC(c2cccc(C(F)(F)F)c2)C(C(=O)OC)=C1C (centres undefined)	-14.2%[8.59 µM]	-11.4%[8.59 µM]
CCCCC/C=C\C/C=C\C/C=C\C/C=C\CCCC(=O)NCC(=O)O	u	-56.2%
COC(=O)C1=C(C)N(Cc2ccccc2)C(=NCc2ccc3c(c2)OCO3)NC1CCc1ccccc1 (centres undefined)	x	-11.9%[8.59 µM]
COc1cc(C(=O)N2CCCCCCC2)cc(OC)c1OC	-20.4%	-5.1%
C[C@@H]1C[C@H](C)C[C@H](C)[C@@H](O)CC(=O)O[C@H]([C@H]2CCC[C@H]2C(=O)O)C/C=C/C=C(/C#N)[C@H](O)[C@@H](C)C1	u	10µM*
CC1=CC[C@@H](COc2ccccc2)O[C@@]2(C1)C(=O)N(Cc1ccccc1C(F)(F)F)c1ccccc12	-17.2%[8.59 µM]	1.2%[8.59 µM]
OCc1cc([C@@H](O)CNCCCCCCOCCCCc2ccccc2)ccc1O	u	12.6µM*
C#CCCCON=C1C[C@@H](O)[C@H](O)[C@H]2[C@@H]3C(=O)N(Cc4ccc5c(c4)OCO5)C(=O)[C@@H]3CC[C@@H]12	-9.5%[8.59 µM]	-6.7%[8.59 µM]
COc1cccc2c1CCCC2CCCN1CCN(C2CCCCC2)CC1 (centres undefined)	22.4µM*!	12.6µM*
CCCCCCCCCCCCCC[n+]1ccc(C)cc1	22.4µM*	u
COC(=O)[C@]1(C)C=C[C@@H](C)[C@H](c2ccccc2Br)N1C(=O)C(F)(F)F	x	-15.2%[8.59 µM]
CN(C)c1ccc2nc3ccc(=[N+](C)C)cc-3sc2c1	11.2µM*	3.55µM*
CC[C@H](C)[C@@H]1O[C@]2(CC[C@@H]1C)C[C@H]1C[C@H](CC=C(C)[C@@H](O[C@@H]3C[C@H](OC)[C@H](O[C@@H]4C[C@H](OC)[C@H](O)[C@H](C)O4)[C@H](C)O3)[C@@H](C)C=CC=C3CO[C@@H]4[C@@H](O)C(C)=C[C@@H](C(=O)O1)[C@]34O)O2	-17.3%[17.8 µM]	u
Cc1c(-c2ccc(Cl)cc2)noc1C1CCN(CCc2ccccc2)CC1	0.0%	u
CCC(=O)O[C@@](Cc1ccccc1)(c1ccccc1)[C@@H](C)CN(C)C	-0.8%[17.8 µM]	5.6%[17.8 µM]
CCn1c(-c2nonc2N)nc2c(C#CC(C)(C)O)nc(OCC(N)c3ccccc3)cc21 (centres undefined)	x	3.15µM*
CO[C@H]1C[C@@H]2CC[C@@H](C)[C@@](O)(O2)C(=O)C(=O)N2CCCC[C@H]2C(=O)OC([C@H](C)C[C@@H]2CC[C@@H](O)[C@H](OC)C2)CC(=O)[C@H](C)/C=C(\C)[C@@H](O)[C@@H](OC)C(=O)[C@H](C)C[C@H](C)/C=C/C=C/C=C/1C (some centres undefined)	28.2µM*!	35.5µM*!
SMILES	LASV entry inh	MARV entry inh
F/C(COc1ccc2c(c1)[nH]c1ccccc12)=C1/CN2CCC1CC2	u	12.6µM*
Clc1ccc2c(c1)C(N1CCNCC1)=Nc1ccccc1O2	u	11.2µM*!
CC(=O)OCOC(=O)CN(CC(=O)OCOC(C)=O)c1ccccc1OCCOc1ccccc1N(CC(=O)OCOC(C)=O)CC(=O)OCOC(C)=O	u	15.8µM*
CC1=C[C@]2(O[C@H](COc3ccccc3)C1)C(=O)N(C)c1ccccc12	94.6%[8.59 µM]	144.1%[8.59 µM]
CN(Cc1cnc2ccccn12)C1CCN(c2cccc(NC(=O)c3cccnc3)c2)CC1	-7.1%	-14.4%
CC=COC(=O)N[C@@H](c1ccccc1)[C@]1(C(C)=O)CCOC1=O	24.4%[8.59 µM]	6.8%[8.59 µM]
COC(=O)CC=C1c2ccc(F)cc2[C@@H](OC)[C@@H]1C	x	-11.0%[8.59 µM]
Clc1ccccc1CNCC1CCC(CNCc2ccccc2Cl)CC1 (centres undefined)	20µM*	6.31µM*
CC1O[C@@H](O[C@@H]2C(O)C[C@H](O[C@@H]3C(O)C[C@@H](OC4CC[C@@]5(C)C6CC[C@]7(C)C(C8=CC(=O)OC8)CC[C@@]7(O)C6CC[C@@H]5C4)OC3C)OC2C)CC(O)[C@H]1O (some centres undefined)	0.282µM*	0.224µM*
